# According to the supplement of paper PMC4166925:
# ± gives the standard deviation of the averaged measurements. The full ranking holds about 33,000 sequences; the median of “E-score (dimensionless, -0.5 to 0.5)” is about -0.046, and the highest 2% start at about 0.36. The full list was thinned out, with the highest values kept by preference.
# Tested on: T1, SpTbr T-box DNA-binding domain (GST fusion)
# T1 sequence: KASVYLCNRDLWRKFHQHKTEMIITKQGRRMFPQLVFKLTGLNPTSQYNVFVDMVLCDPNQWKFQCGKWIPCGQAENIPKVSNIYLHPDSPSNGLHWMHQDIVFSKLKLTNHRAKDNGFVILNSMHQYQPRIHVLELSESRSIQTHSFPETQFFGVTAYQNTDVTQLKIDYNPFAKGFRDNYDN
# Assay: PBM E-score of 8-mer (E-score (dimensionless, -0.5 to 0.5)); Tbr is Tbrain of the sea star Patiria miniata (Pm) or the sea urchin Strongylocentrotus purpuratus (Sp); higher = stronger binding preference
# Conditions: the construct has about 5 more residues each side
# How it was run: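 Expression of GST-fused Tbr T-box DNA-binding domains, each holding the full T-box plus roughly five flanking residues, was carried out in BL21 E. coli at 20 °C, with purification by glutathione affinity chromatography. Universal Agilent arrays made double-stranded by primer extension were incubated with the protein at 200 nM in PBS (pH 7.5), then scanned and quantified. All ungapped 8-mers were scored from probe intensities, and each received an enrichment E-score from the Universal PBM Analysis Suite, averaged over duplicate arrays.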
row,Sequence,PBM E-score of 8-mer
1,CTCGCGAC,0.311 ± 0.025
2,CAGCTAGG,0.101 ± 0.087
3,CGCGTCAA,0.313 ± 0.006
4,AATAACAC,0.294 ± 0.062
5,AGTGTGTG,0.36 ± 0.023
6,CTAACACA,0.354 ± 0.0043
7,CACCTCAG,0.376 ± 0.0075
8,CGTTGAAG,0.0941 ± 0.031
9,AATTCACG,0.345 ± 0.01
10,AGCGAACC,0.0666 ± 0.08
11,GTGACAAC,0.4467 ± 0.0025
12,TATTCTCA,0.264 ± 0.061
13,TACCTCCA,-0.0368 ± 0.093
14,AAGGCACA,-0.16 ± 0.04
15,CGATGTGA,0.183 ± 0.017
16,GGTGCTAC,0.42 ± 0.007
17,AGGCGACA,0.37 ± 0.013
18,ATCACTTC,0.226 ± 0.033
19,ATGTGTCA,0.4671 ± 0.00078
20,ATCTGTAG,-0.206 ± 0.018
21,CCAAGAGG,0.12 ± 0.0026
22,CGACCTGC,0.177 ± 0.026
23,GCACATCC,0.137 ± 0.0032
24,CGATCACG,0.221 ± 0.037
25,CTGTGACA,0.31 ± 0.011

row,Sequence,PBM E-score of 8-mer
1,ATCACCGC,-0.0213 ± 0.03
2,CGTGACAA,0.364 ± 0.0037
3,CGGAGATA,0.0372 ± 0.0019
4,ACGCGCGA,0.393 ± 0.023
5,GCTAACAA,0.293 ± 0.03
6,CCCACCCG,0.0685 ± 0.054
7,AAGGTGTG,0.4816 ± 0.0018
8,CGAAATCG,0.2456 ± 0.0015
9,CCGCAAGG,-0.0599 ± 0.044
10,CTCTCAGA,-0.187 ± 0.0034
11,CATCGCAG,0.109 ± 0.046
12,AGGTGTGC,0.445 ± 0.014
13,ACCGACAA,-0.0797 ± 0.034
14,AGGTGCGG,0.429 ± 0.025
15,ATGCCAAC,0.124 ± 0.0029
16,CCACATCC,-0.0299 ± 0.14
17,CACCTGGC,0.389 ± 0.021
18,AAAGATCT,-0.1 ± 0.035
19,AACACATT,0.383 ± 0.024
20,ACAACCCT,0.0805 ± 0.0049
21,CGGTGACA,0.326 ± 0.026
22,ACTAGGCA,-0.204 ± 0.036
23,CTGAGAAC,0.0561 ± 0.038
24,AGTTGTCG,0.293 ± 0.033
25,TCTATCAA,-0.141 ± 0.0063

row,Sequence,PBM E-score of 8-mer
1,GATGCAAA,0.0247 ± 0.033
2,AGAGGAGA,-0.116 ± 0.043
3,ATGTGGGA,0.234 ± 0.041
4,ACGCATGG,-0.144 ± 0.018
5,CAACGGTC,0.11 ± 0.036
6,ATAGCACC,0.387 ± 0.011
7,CCTCACAG,0.149 ± 0.032
8,CCCGCGAA,0.371 ± 0.019
9,ACAGGTGA,0.373 ± 0.0074
10,ACCGGTAC,-0.1754 ± 0.0017
11,CCCACCCA,0.185 ± 0.054
12,AGATCTTC,0.0938 ± 0.043
13,CAGTGTGG,0.243 ± 0.043
14,ATGTGAGC,0.06995 ± 0.00026
15,CAGTGAGA,0.157 ± 0.062
16,ACTTTTCT,0.00466 ± 0.018
17,AGAGGGAA,-0.179 ± 0.028
18,ACACGTGT,0.395 ± 0.0082
19,GCCGTTTA,0.0646 ± 0.08
20,CCGTGTCA,0.176 ± 0.013
21,CCTTGCGA,0.183 ± 0.056
22,AAGCCCGG,-0.24 ± 0.028
23,AAGAGGTC,-0.128 ± 0.01
24,ACTTGTGG,0.205 ± 0.00054
25,TAAGCGAA,-0.0797 ± 0.053

row,Sequence,PBM E-score of 8-mer
1,ACGTGCCA,0.361 ± 0.033
2,TAAGGTAA,-0.107 ± 0.0024
3,AGCGCACG,0.137 ± 0.04
4,GCGACACC,0.432 ± 0.021
5,ATTTGGGC,-0.181 ± 0.017
6,CGCGAAGC,0.324 ± 0.033
7,ATTCGCAA,0.29 ± 0.016
8,CAGAGAGA,-0.036 ± 0.025
9,AGAGAAAT,-0.0136 ± 0.08
10,ATGGTGCG,0.206 ± 0.037
11,AGAGTGTG,0.375 ± 0.022
12,AATGTGGC,0.219 ± 0.02
13,GGGTGCGA,0.4746 ± 0.00052
14,AAGTGCGC,0.194 ± 0.018
15,AGGGACGA,0.053 ± 0.072
16,ATCGACAC,0.389 ± 0.013
17,CGATGCAG,-0.164 ± 0.022
18,ATAGGTGC,0.412 ± 0.012
19,AGCGCCTC,0.268 ± 0.0083
20,GTCGACAA,0.275 ± 0.0098
21,CTTGCCAA,0.153 ± 0.021
22,AAGAAGTA,-0.119 ± 0.082
23,ATTCACGG,0.259 ± 0.00064
24,ATGACACA,0.327 ± 0.033
25,AAGGGCCA,-0.259 ± 0.0051

row,Sequence,PBM E-score of 8-mer
1,ACGTGCGA,0.4353 ± 0.0022
2,ACGTGGGA,0.203 ± 0.026
3,ACATGGGG,-0.06449 ± 0.00059
4,CACACTCA,0.407 ± 0.0072
5,AGTGCCAC,0.25 ± 0.013
6,ACTTGTGA,0.412 ± 0.011
7,TACCTATA,-0.192 ± 0.0052
8,GGTGGCAA,0.4 ± 0.011
9,AACGTGTA,0.135 ± 0.074
10,CGAGGGGA,-0.0885 ± 0.018
11,TAGTGTAA,0.216 ± 0.061
12,AGGTGGTG,0.34049 ± 0.00016
13,ATATGTTG,-0.00329 ± 0.071
14,ACACGTGG,0.299 ± 0.02
15,AGTGTTAA,0.436 ± 0.021
16,GGGACACC,0.226 ± 0.042
17,CACCTATG,0.427 ± 0.011
18,TACACCAA,0.0641 ± 0.095
19,ATGTGCCA,0.374 ± 0.01
20,AAGGGTAA,-0.088 ± 0.0016
21,GATCTCAA,0.0536 ± 0.028
22,ACGGACAT,-0.0905 ± 0.036
23,CGTGTGAC,0.399 ± 0.012
24,CAGAGATC,-0.204 ± 0.022
25,ACCTGGTA,-0.0333 ± 0.028

row,Sequence,PBM E-score of 8-mer
1,ATGTTGGG,-0.0592 ± 0.0084
2,TCTTAACA,0.214 ± 0.041
3,CTGCTAAA,0.0425 ± 0.15
4,AGGTGCTG,0.4215 ± 0.0039
5,GACCTTTA,-0.242 ± 0.0044
6,CTTTCGCC,-0.043 ± 0.078
7,CGTGTCTA,0.135 ± 0.05
8,GGTTGCGA,0.266 ± 0.015
9,CACTCACA,0.377 ± 0.017
10,GGATGGAC,-0.203 ± 0.0084
11,CGCTTCAC,0.235 ± 0.042
12,ATGTCAGA,-0.15 ± 0.011
13,GAACGCCC,0.138 ± 0.0086
14,CCACACAA,0.0877 ± 0.025
15,GCAACACA,0.267 ± 0.014
16,ACGGCGTG,0.232 ± 0.0069
17,GCGACAAC,0.369 ± 0.007
18,AATGGCCT,-0.0378 ± 0.026
19,AAGGTGGG,0.242 ± 0.042
20,ACGGCAGT,-0.173 ± 0.031
21,AACACCAG,0.317 ± 0.028
22,GCTGACAA,0.227 ± 0.031
23,GTCAACAA,0.333 ± 0.0095
24,GGAGGTGA,0.374 ± 0.035
25,GAGCGCTA,0.205 ± 0.021

row,Sequence,PBM E-score of 8-mer
1,ATGTCAAC,0.267 ± 0.024
2,GCGTGCCA,0.128 ± 0.01
3,CTTACTCC,-0.125 ± 0.049
4,AAAGTTCA,-0.0472 ± 0.047
5,GCTAGCAC,0.2678 ± 0.0018
6,GAACGAGC,-0.187 ± 0.063
7,AAATTCTG,-0.136 ± 0.06
8,ACGTGACC,0.135 ± 0.082
9,GATCGCAA,0.2797 ± 0.00053
10,ACATAGGT,0.221 ± 0.02
11,AAACACCA,0.238 ± 0.027
12,CAAGTAGA,-0.0961 ± 0.025
13,CGTGTTAG,0.332 ± 0.015
14,CGTGTGAA,0.4643 ± 0.0031
15,CGTAACAC,0.3104 ± 0.0022
16,GACACCGC,0.244 ± 0.061
17,AAGTGGTG,0.205 ± 0.007
18,CCTCACAA,0.233 ± 0.0063
19,CAGCGCGA,0.199 ± 0.0059
20,ATCGACAG,0.286 ± 0.005
21,ATAGGCTC,-0.167 ± 0.02
22,CCGGATCG,-0.114 ± 0.033
